# Active and inactive are the calls of the source. How the source made its calls: active means hit-call score of the fitted dose curve at least 0.9, where 1 is the maximum; inactive means score below 0.9.
# Key:
# [1] = read-out: Transforming growth factor beta 1 (TGFb1), TGFB1 (gene 7040); experiment: BSK_KF3CT_TGFb1: BioMAP Diversity Plus: KF3CT Assay for Transforming growth factor beta 1 (TGFb1) Biomarker Activity (AID 2283072); settings: primary human keratinocytes with fibroblasts; actives raise or lower the signal
# Method in brief: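 ELISA quantifies TGF-b1 at 24 h post-dose in a primary human skin co-culture of keratinocytes and fibroblasts, with gain or loss judged against DMSO. Parallel SRB total-protein staining flags overt cytotoxicity.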
# [2] = read-out: C-C motif chemokine 2 (Homo sapiens) (UniProt P13500); experiment: BSK_KF3CT_MCP1: BioMAP Diversity Plus: KF3CT Assay for Monocyte Chemoattractant Protein 1 (MCP1/CCL2) Biomarker Activity (AID 2283073); settings: primary human keratinocytes with fibroblasts; actives raise or lower the signal
# Method in brief: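 KF3CT skin co-culture (keratinocytes/foreskin fibroblasts), 24 h post-dose; MCP-1 by ELISA; gain/loss of signal fit bidirectionally vs DMSO baseline.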
# [3] = read-out: Matrix Metallopeptidase 9 (MMP9), MMP9 (gene 4318); experiment: BSK_KF3CT_MMP9: BioMAP Diversity Plus: KF3CT Assay for Matrix Metallopeptidase 9 (MMP9) Biomarker Activity (AID 2283074); settings: primary human keratinocytes with fibroblasts; actives raise or lower the signal
# Method in brief: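 MMP-9 quantified by ELISA after 24 h chemical treatment of primary human skin keratinocyte/fibroblast co-cultures; gain or loss fitted against DMSO, with parallel SRB staining (0.1% SRB, 560 nm) for overt cytotoxicity.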
# [4] = read-out: urokinase plasminogen activator (uPA), PLAU (gene 5328); experiment: BSK_KF3CT_uPA: BioMAP Diversity Plus: KF3CT Assay for urokinase plasminogen activator (uPA) Biomarker Activity (AID 2283075); settings: primary human keratinocytes with fibroblasts; actives raise or lower the signal
# Method in brief: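 ELISA read-out of uPA 24 h after dosing human skin keratinocytes co-cultured with foreskin fibroblasts. Signal change fitted both ways relative to DMSO; sulforhodamine B on parallel cultures marks overt cytotoxicity.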
# CD40, CD40 (gene 958) [5] = experiment: BSK_LPS_CD40: BioMAP Diversity Plus: LPS Assay for CD40 Biomarker Activity (AID 2283076); settings: primary human HUVEC with PBMC; actives raise or lower the signal
# Method in brief: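 ELISA readout of CD40 in HUVEC/PBMC co-culture (BSK_LPS system), 24 h post-dosing; bidirectional curve fit, DMSO baseline; parallel SRB total-protein staining for cytotoxicity.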
# [6] = read-out: E-selectin (Homo sapiens) (UniProt P16581); experiment: BSK_LPS_Eselectin: BioMAP Diversity Plus: LPS Assay for Eselectin Biomarker Activity (AID 2283077); settings: primary human HUVEC with PBMC; actives raise or lower the signal
# Method in brief: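 ELISA readout of E-selectin, 24 h post-dose, HUVEC + PBMC co-culture (LPS system). Gain or loss of signal vs DMSO baseline, bidirectional fit.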
# [7] = read-out: Interleukin-8 (IL8), CXCL8 (gene 3576); experiment: BSK_LPS_IL8: BioMAP Diversity Plus: LPS Assay for Interleukin-8 (IL8) Biomarker Activity (AID 2283078); settings: primary human HUVEC with PBMC; actives raise or lower the signal
# Method in brief: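 HUVEC + PBMC co-culture, LPS-activated; test chemicals dosed, IL-8 read by ELISA at 24 h. Bidirectional curve fit vs DMSO baseline (gain or loss of signal).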
# [8] = BSK_LPS_SRB: Viability Assessment in the BioMAP Diversity Plus: LPS Assay (AID 2283079); settings: primary human HUVEC with PBMC;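 further: total protein by sulforhodamine B absorbance as a cytotoxicity measure; measured one day after compound addition; fitted in both directions against DMSO so loss or gain of signal counts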
# Method in brief: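 HUVEC + PBMC co-culture, LPS-stimulated; compound 24 h. 10% TCA fix, 0.1% SRB stain, A560. Bidirectional fit vs DMSO.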
# [9] = read-out: Interleukin-1 alpha (IL1a), IL1A (gene 3552); experiment: BSK_LPS_IL1a: BioMAP Diversity Plus: LPS Assay for Interleukin-1 alpha (IL1a) Biomarker Activity (AID 2283080); settings: primary human HUVEC with PBMC; actives raise or lower the signal
# Method in brief: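 HUVEC/PBMC co-culture, LPS system; 24 h after dosing; IL-1a by ELISA; gain or loss of signal fitted bidirectionally vs DMSO baseline.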
# [10] = BSK_LPS_PGE2: BioMAP Diversity Plus: LPS Assay for Prostaglandin E2 (PGE2) Biomarker Activity (AID 2283082); settings: primary human HUVEC with PBMC; actives raise or lower the signal;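 on AC50: secreted prostaglandin E2 measured by ELISA in LPS-stimulated co-culture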
# Method in brief: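 PGE2 release measured by ELISA in an LPS-activated co-culture of human umbilical vein endothelial cells and peripheral blood mononuclear cells, read at 24 h post-dosing. DMSO served as baseline for bidirectional curve fitting.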
# [11] = read-out: Macrophage colony-stimulating factor (MCSF), CSF1 (gene 1435); experiment: BSK_LPS_MCSF: BioMAP Diversity Plus: LPS Assay for Macrophage colony-stimulating factor (MCSF) Biomarker Activity (AID 2283083); settings: primary human HUVEC with PBMC; actives raise or lower the signal
# Method in brief: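 HUVEC + PBMC co-culture (human primary), 24 h post-dose; M-CSF by ELISA; gain/loss of signal fitted bidirectionally vs DMSO baseline.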
# [12] = read-out: Tissue Factor, F3 (gene 2152); experiment: BSK_LPS_TissueFactor: BioMAP Diversity Plus: LPS Assay for Tissue Factor Biomarker Activity (AID 2283084); settings: primary human HUVEC with PBMC; actives raise or lower the signal
# Method in brief: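 HUVEC/PBMC co-culture, LPS-activated; CD142 ELISA read 24 h post-dose; bidirectional curve fit vs DMSO negative control.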
# [13] = read-out: Tumor necrosis factor (Homo sapiens) (UniProt P01375); experiment: BSK_LPS_TNFa: BioMAP Diversity Plus: LPS Assay for Tumour Necrosis Factor alpha (TNFa) Biomarker Activity (AID 2283085); settings: primary human HUVEC with PBMC; actives raise or lower the signal
# Method in brief: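 TNFa was quantified by ELISA in LPS-activated co-cultures of human endothelial cells and PBMC, 24 h post-dosing. Both increases and decreases versus DMSO were fitted.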
# [14] = read-out: Vascular cell adhesion molecule 1 (VCAM1), VCAM1 (gene 7412); experiment: BSK_LPS_VCAM1: BioMAP Diversity Plus: LPS Assay for Vascular cell adhesion molecule 1 (VCAM1) Biomarker Activity (AID 2283086); settings: primary human HUVEC with PBMC; actives raise or lower the signal
# Method in brief: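 VCAM-1 quantified by ELISA in an LPS-activated co-culture of human endothelial cells and peripheral blood mononuclear cells, read 24 h post-treatment. Fitted in both directions versus DMSO; parallel SRB staining flags overt cytotoxicity.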
# CD38, CD38 (gene 952) = experiment: BSK_SAg_CD38: BioMAP Diversity Plus: SAg Assay for CD38 Biomarker Activity (AID 2283087); settings: primary human HUVEC with PBMC; actives raise or lower the signal
# Method in brief: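 CD38 quantified by ELISA (fluorescence) in a superantigen-activated endothelial cell–PBMC co-culture at 24 h post-dose. Activity fitted in both directions relative to DMSO; parallel SRB and Alamar Blue cytotoxicity read-outs.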
# CD40, CD40 (gene 958) [15] = experiment: BSK_SAg_CD40: BioMAP Diversity Plus: SAg Assay for CD40 Biomarker Activity (AID 2283088); settings: primary human HUVEC with PBMC; actives raise or lower the signal
# Method in brief: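 HUVEC/PBMC co-culture, 24 h post-dose; CD40 by ELISA, fluorescence intensity; bidirectional fit vs DMSO negative control.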
# [16] = read-out: Monocyte Chemoattractant Protein-1 (MCP1), CCL2 (gene 6347); experiment: BSK_SAg_MCP1: BioMAP Diversity Plus: SAg Assay for Monocyte Chemoattractant Protein-1 (MCP1) Biomarker Activity (AID 2283090); settings: primary human HUVEC with PBMC; actives raise or lower the signal
# Method in brief: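 Values derive from bidirectional fitting of ELISA-measured MCP1 against DMSO controls. Readings were taken 24 h after dosing human vascular endothelial cells co-cultured with peripheral blood mononuclear cells under superantigen stimulation.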
# [17] = read-out: E-selectin (Homo sapiens) (UniProt P16581); experiment: BSK_SAg_Eselectin: BioMAP Diversity Plus: SAg Assay for Eselectin Biomarker Activity (AID 2283091); settings: primary human HUVEC with PBMC; actives raise or lower the signal
# Method in brief: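 E-selectin ELISA readout at 24 h post-dosing in human umbilical vein endothelial cell/PBMC co-culture; gain or loss of signal fitted relative to DMSO baseline.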
# CD69, CD69 (gene 969) = experiment: BSK_SAg_CD69: BioMAP Diversity Plus: SAg Assay for CD69 Biomarker Activity (AID 2283089); settings: primary human HUVEC with PBMC; actives raise or lower the signal
# Method in brief: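 Values derive from bidirectional fitting relative to DMSO vehicle. Cells: umbilical vein endothelium plus peripheral blood mononuclear cells, treated 24 h before fluorescent ELISA for CD69.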
# [18] = read-out: Monocyte Chemoattractant Protein-1 (MCP1), CCL2 (gene 6347); experiment: BSK_LPS_MCP1: BioMAP Diversity Plus: LPS Assay for Monocyte Chemoattractant Protein-1 (MCP1) Biomarker Activity (AID 2283081); settings: primary human HUVEC with PBMC; actives raise or lower the signal
# Method in brief: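 ELISA read-out of MCP-1 after 24 h chemical dosing of a human umbilical vein endothelial cell/peripheral blood mononuclear cell co-culture stimulated with LPS. Gain or loss of signal fitted relative to DMSO controls.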
# Sequence of Tumor necrosis factor (Homo sapiens) (P01375 whole entry, looked up): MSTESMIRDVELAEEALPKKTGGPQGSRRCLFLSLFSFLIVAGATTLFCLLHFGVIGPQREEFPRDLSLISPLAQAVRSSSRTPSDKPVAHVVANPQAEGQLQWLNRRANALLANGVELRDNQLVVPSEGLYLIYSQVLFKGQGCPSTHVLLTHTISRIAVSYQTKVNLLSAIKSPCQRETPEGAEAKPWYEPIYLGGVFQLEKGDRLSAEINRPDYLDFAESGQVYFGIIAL
# Sequence of E-selectin (Homo sapiens) (P16581 whole entry, looked up): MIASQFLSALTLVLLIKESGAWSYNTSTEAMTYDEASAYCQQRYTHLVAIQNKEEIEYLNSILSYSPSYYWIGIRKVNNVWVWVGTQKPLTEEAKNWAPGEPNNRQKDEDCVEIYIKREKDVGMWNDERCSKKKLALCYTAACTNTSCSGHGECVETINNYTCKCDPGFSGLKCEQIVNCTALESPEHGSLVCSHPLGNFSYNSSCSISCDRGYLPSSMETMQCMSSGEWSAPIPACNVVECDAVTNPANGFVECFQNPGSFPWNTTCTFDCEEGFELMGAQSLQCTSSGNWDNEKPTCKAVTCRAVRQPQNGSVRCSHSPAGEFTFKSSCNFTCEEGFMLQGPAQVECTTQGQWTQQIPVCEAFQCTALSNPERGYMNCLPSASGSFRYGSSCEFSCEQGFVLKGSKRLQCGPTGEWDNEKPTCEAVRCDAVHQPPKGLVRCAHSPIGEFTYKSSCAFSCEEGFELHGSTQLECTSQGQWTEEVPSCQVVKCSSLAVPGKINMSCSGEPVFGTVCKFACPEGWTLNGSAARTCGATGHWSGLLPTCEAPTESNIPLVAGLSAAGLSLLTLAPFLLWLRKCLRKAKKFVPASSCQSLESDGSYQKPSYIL
smiles,measurement,setting,value
CNC(=O)[C@H]1O[C@@H](n2cnc3c(NCc4cc(Cl)ccc4OCc4cc(C)no4)ncnc32)[C@H](O)[C@@H]1N,outcome,[1],inactive
same,outcome,[2],inactive
same,outcome,[3],inactive
same,outcome,[4],inactive
same,outcome,"CD40, CD40 (gene 958) [5]",inactive
same,outcome,[6],inactive
same,outcome,[7],inactive
same,outcome,[8],inactive
same,outcome,[9],inactive
same,outcome,[10],inactive
same,outcome,[11],inactive
same,outcome,[12],inactive
same,outcome,[13],inactive
same,outcome,[14],inactive
same,outcome,"CD38, CD38 (gene 952)",inactive
same,outcome,"CD40, CD40 (gene 958) [15]",inactive
same,outcome,[16],inactive
same,outcome,[17],inactive
C=CCOC(=O)c1ccccc1C(=O)OCC=C,outcome,[1],inactive
same,outcome,[2],inactive
same,outcome,[3],inactive
same,outcome,[4],inactive
same,outcome,"CD40, CD40 (gene 958) [5]",inactive
same,outcome,[6],inactive
same,outcome,[7],inactive
same,outcome,[8],inactive
same,outcome,[9],inactive
same,outcome,[10],inactive
same,outcome,[11],inactive
same,outcome,[12],inactive
same,outcome,[13],inactive
same,outcome,[14],inactive
same,outcome,"CD38, CD38 (gene 952)",inactive
same,outcome,"CD40, CD40 (gene 958) [15]",inactive
same,outcome,"CD69, CD69 (gene 969)",inactive
same,outcome,[16],inactive
same,outcome,[17],inactive
CC1(C)NC(=O)NC1=O,outcome,[1],inactive
same,outcome,[2],inactive
same,outcome,[3],inactive
same,outcome,[4],inactive
same,outcome,"CD40, CD40 (gene 958) [5]",inactive
same,outcome,[6],inactive
same,outcome,[7],inactive
same,outcome,[8],inactive
same,outcome,[9],inactive
same,outcome,[18],inactive
same,outcome,[10],inactive
same,outcome,[11],inactive
same,outcome,[12],inactive
same,outcome,[13],inactive
same,outcome,[14],inactive
same,outcome,"CD38, CD38 (gene 952)",inactive
same,outcome,"CD40, CD40 (gene 958) [15]",inactive
same,outcome,[16],inactive
same,outcome,[17],inactive
CC(CO)OC(C)CO (stereo not drawn) (tested in a mixture with another compound),outcome,[1],inactive
same,outcome,[2],inactive
same,outcome,[3],inactive
same,outcome,[4],inactive
same,outcome,"CD40, CD40 (gene 958) [5]",inactive
same,outcome,[6],inactive
same,outcome,[7],inactive
same,outcome,[8],inactive
same,outcome,[9],inactive
same,outcome,[18],inactive
same,outcome,[10],inactive
same,outcome,[11],inactive
same,outcome,[12],inactive
same,outcome,[13],inactive
same,outcome,[14],inactive
same,outcome,"CD38, CD38 (gene 952)",inactive
same,outcome,"CD69, CD69 (gene 969)",inactive
same,outcome,[16],inactive
same,outcome,[17],inactive
Cc1ccc(C(C)C)c(O)c1,outcome,[1],inactive
same,outcome,[2],inactive
same,outcome,[3],inactive
same,outcome,[4],inactive
same,outcome,"CD40, CD40 (gene 958) [5]",inactive
same,outcome,[6],inactive
same,outcome,[7],inactive
same,outcome,[8],inactive
same,outcome,[9],inactive
same,outcome,[18],inactive
same,AC50,[10],8.88 µM (active)
same,outcome,[11],inactive
same,outcome,[12],inactive
same,outcome,[13],inactive
same,outcome,[14],inactive
same,outcome,"CD38, CD38 (gene 952)",inactive
same,outcome,"CD40, CD40 (gene 958) [15]",inactive
same,outcome,[16],inactive
same,outcome,[17],inactive
Cc1nc(C)nc(N2C[C@@H](C)N(c3ccnc([C@@H](C)O)n3)[C@@H](C)C2)n1,outcome,[1],inactive
same,outcome,[2],inactive
same,outcome,[3],inactive
same,outcome,[4],inactive
same,outcome,"CD40, CD40 (gene 958) [5]",inactive
same,outcome,[6],inactive
same,outcome,[7],inactive
same,outcome,[8],inactive
same,outcome,[9],inactive
same,outcome,[18],inactive
same,outcome,[10],inactive
same,outcome,[11],inactive
same,outcome,[12],inactive
same,outcome,[13],inactive
same,outcome,[14],inactive
same,outcome,"CD38, CD38 (gene 952)",inactive
same,outcome,"CD69, CD69 (gene 969)",inactive
same,outcome,[16],inactive
same,outcome,[17],inactive

# From PubChem BioAssay (EPA / NIEHS)
